# Legend:
# Test in all cases: PBM binding z-score (relative to random genomic background probes); higher = stronger binding; sequences stand for … in GC…GCGATTGACAGCGTAGAATGAAGG
# [1] = test system: PPARg:RXRa DBDmut IVT, anti-RXR (DBD mutation: RXRa K156A/R161A, NR concentration 270 nM, RXRa partner concentration 90 nM)
# Outline: (§1)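 Each nuclear receptor dimer, without ligand, was incubated for 1 h on custom Agilent 4×180K protein-binding microarrays. Binding was detected with antibodies against each partner (one per run), and scanned fluorescence was regression-normalized. The binding z-scores are referenced to random human genomic background probes.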
# [2] = test system: PPARg:RXRa IVT, anti-PPARg (NR concentration 270 nM, RXRa partner concentration 90 nM)
# Outline: as §1
# [3] = test system: PPARg DBDmut IVT, anti-PPARg (DBD mutation: PPARg1 K132A/R137A, NR concentration 270 nM)
# Outline: as §1
# [4] = test system: PPARg homodimer (NR concentration 180 nM)
# Outline: as §1
# [5] = test system: PXR:RXRa (NR concentration 270 nM, RXRa partner concentration 90 nM)
# Outline: as §1
# [6] = test system: PXR homodimer (NR concentration 270 nM)
# Outline: as §1
# [7] = test system: RARa:RXR (NR concentration 270 nM, RXRa partner concentration 90 nM)
# Outline: as §1
# [8] = test system: RARa homodimer (NR concentration 270 nM)
# Outline: as §1
# [9] = test system: RARb:RXRa (NR concentration 270 nM, RXRa partner concentration 90 nM)
# Outline: as §1
# [10] = test system: RARb homodimer (NR concentration 270 nM)
# Outline: as §1
# [11] = test system: RARg:RXRa (NR concentration 270 nM, RXRa partner concentration 90 nM)
# Outline: as §1
# [12] = test system: RARg homodimer (NR concentration 270 nM)
# Outline: as §1
# [13] = test system: RXRa DBDmut IVT, anti-RXR (DBD mutation: RXRa K156A/R161A, NR concentration 90 nM)
# Outline: as §1
# [14] = test system: RXRa homodimer (NR concentration 180 nM)
# Outline: as §1
# [15] = test system: THRa:RXRa (NR concentration 90 nM, RXRa partner concentration 90 nM)
# Outline: as §1
# [16] = test system: THRa homodimer (NR concentration 90 nM)
# Outline: as §1
# [17] = test system: VDR:RXRa (NR concentration 270 nM, RXRa partner concentration 90 nM)
# Outline: as §1
# [18] = test system: VDR homodimer (NR concentration 270 nM)
# Outline: as §1
Sequence,PBM binding z-score [1],PBM binding z-score [2],PBM binding z-score [3],PBM binding z-score [4],PBM binding z-score [5],PBM binding z-score [6],PBM binding z-score [7],PBM binding z-score [8],PBM binding z-score [9],PBM binding z-score [10],PBM binding z-score [11],PBM binding z-score [12],PBM binding z-score [13],PBM binding z-score [14],PBM binding z-score [15],PBM binding z-score [16],PBM binding z-score [17],PBM binding z-score [18]
CGAACTAGGTCAAAGGAGAGTGAAAGGCGACGTA,8.02,7.99,0.59,0.681,1.1,-0.124,1.85,-0.114,3.65,2.43,3.75,4.22,1.62,3,2.32,0.277,0.961,0.0165
AAATGTAGGTTAGGGTCATTCAGAAAGTAGGGAA,7.33,7.35,1.95,3.74,4.47,2.29,4.78,1.99,3.64,3.49,3.99,3.4,2.78,5.29,4.02,3.35,4.55,3.92
CGAACTAGGTCGAAGGACAGTGAAAGGCGACGTA,4.92,5.17,-0.201,0.0184,-0.467,-0.851,-0.0163,-0.8,1.18,0.802,0.619,1.1,0.469,0.475,0.508,-0.399,–,-0.311
CGAACTAGGTCACCAGGACAGTGATGAGGTTGGA,7.98,8.61,0.614,2.34,1.5,0.423,2.69,0.546,4.16,3.53,4.4,5.41,1.28,3.45,3.42,2.08,–,1.13
CGAACTAGGTCACCAGGACAGTAAAGAGGTTGGA,8.12,8.87,5.2,2.63,1.66,0.231,2.62,0.29,4.12,3.58,4.57,5.2,1.79,3.38,3.29,1.86,–,0.977
ATATGTAGGTTAGGGTCATTCGGAAAGTAGGGAA,6.55,6.85,4.65,3.85,4.53,1.88,4.88,2.27,3.43,3.62,4.07,3.15,2.51,5.06,4.16,3.3,4.45,4.24
ACATGTAGGTTAGGGTCATTCAGAAAGTAGGGAA,5.77,5.83,3.59,3.84,4.47,2.63,5.07,1.97,3.61,3.51,4.16,3.32,3.02,5.14,4.05,3.66,4.52,3.75
CGAACTAGGTCAAAGGACCGTGAAAGGCGACGTA,7.75,8.21,0.0403,0.811,0.907,-0.51,1.44,-0.512,3.69,2.22,3.5,4.44,1.42,2.86,2.23,0.043,–,0.238
CGAACTAGGTCAAAGGACAGTGATAGGCGACGTA,8.07,8.07,0.359,1.45,1.14,-0.148,2.05,0.153,3.95,3.06,3.97,4.98,1.56,3.26,2.56,0.594,1.45,0.324
CGAACTACGTCACCAGGACAGTGAAGAGGTTGGA,0.112,0.232,-0.216,0.245,-0.245,-0.301,0.0876,-0.285,-0.125,0.196,0.119,0.277,-0.206,0.256,1.27,0.657,-0.211,0.0213
CGAACTAGCTCAAAGGACAGTGAAAGGCGACGTA,-0.134,-0.285,-0.415,0.163,-0.639,-0.457,-0.276,0.225,0.694,0.955,0.138,0.6,-0.347,-0.119,0.0409,-0.622,–,-0.00865
CGAACTAGGTCAAAGGAAAGTGAAAGGCGACGTA,7.92,8.23,1.64,0.636,0.854,-0.0237,1.65,0.526,3.55,2.25,3.46,4.01,1.15,2.39,1.95,0.083,0.89,0.538
ATACGTAGGTTAGGGTCATTCAGAAAGTAGGGAA,0.761,2.44,0.669,3.09,4.27,1.89,4.85,1.86,3.39,3.19,4.12,3.37,2.35,5.33,4.07,2.92,–,3.67
CGAAATAGGTCAAAGGACAGTGAAAGGCGACGTA,7.36,7.35,0.994,2.41,2.34,-0.0747,3.92,0.491,4.49,3.4,4.97,5.11,1.3,4.58,2.4,-0.113,–,0.355
